In ChEMBL document CHEMBL1961873, “Compounds: GSK PKIS; Assays: Nanosyn kinase panel” (2012):

Legend:
[1] = target: Mitogen-activated protein kinase 3 (Homo sapiens) (UniProt P27361); details: at 1 µM;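 further: values are mean percent inhibition of MAPK3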
[2] = target: SRSF protein kinase 3 (Homo sapiens) (UniProt Q9UPE1); details: at 0.1 µM
[3] = target: SRSF protein kinase 3 (Homo sapiens) (UniProt Q9UPE1); details: at 1 µM
[4] = target: Mitogen-activated protein kinase 14 (Homo sapiens) (UniProt Q16539); details: at 0.1 µM
Mitogen-activated protein kinase 14 (Homo sapiens), sequence (Q16539 whole entry): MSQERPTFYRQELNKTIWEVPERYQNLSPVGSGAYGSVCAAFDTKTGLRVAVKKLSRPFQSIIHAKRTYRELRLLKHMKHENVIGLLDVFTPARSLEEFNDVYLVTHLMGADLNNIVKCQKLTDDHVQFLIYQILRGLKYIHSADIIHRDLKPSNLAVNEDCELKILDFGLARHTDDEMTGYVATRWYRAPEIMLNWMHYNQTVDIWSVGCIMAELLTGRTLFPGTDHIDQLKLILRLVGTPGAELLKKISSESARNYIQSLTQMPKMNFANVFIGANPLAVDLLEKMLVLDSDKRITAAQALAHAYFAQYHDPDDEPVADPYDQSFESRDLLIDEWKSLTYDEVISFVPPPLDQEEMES

[5] = target: Mitogen-activated protein kinase 14 (Homo sapiens) (UniProt Q16539); details: at 1 µM
[6] = target: Mitogen-activated protein kinase 11 (Homo sapiens) (UniProt Q15759); details: at 0.1 µM
Mitogen-activated protein kinase 11 (Homo sapiens), sequence (Q15759 whole entry): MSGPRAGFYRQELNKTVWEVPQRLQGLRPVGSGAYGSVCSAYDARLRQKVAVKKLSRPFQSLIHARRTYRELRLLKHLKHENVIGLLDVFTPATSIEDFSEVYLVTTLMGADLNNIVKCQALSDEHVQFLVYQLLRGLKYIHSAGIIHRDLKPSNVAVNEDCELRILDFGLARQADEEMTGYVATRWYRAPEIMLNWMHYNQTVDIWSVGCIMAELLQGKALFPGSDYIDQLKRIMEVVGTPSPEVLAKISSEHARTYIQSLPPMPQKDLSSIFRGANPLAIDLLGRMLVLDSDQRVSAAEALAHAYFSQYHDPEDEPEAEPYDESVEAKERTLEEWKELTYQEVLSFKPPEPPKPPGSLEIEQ

[7] = target: Mitogen-activated protein kinase 11 (Homo sapiens) (UniProt Q15759); details: at 1 µM
[8] = target: T1, Mitogen-activated protein kinase 13 (Homo sapiens) (UniProt O15264); details: at 0.1 µM
T1 sequence (whole entry): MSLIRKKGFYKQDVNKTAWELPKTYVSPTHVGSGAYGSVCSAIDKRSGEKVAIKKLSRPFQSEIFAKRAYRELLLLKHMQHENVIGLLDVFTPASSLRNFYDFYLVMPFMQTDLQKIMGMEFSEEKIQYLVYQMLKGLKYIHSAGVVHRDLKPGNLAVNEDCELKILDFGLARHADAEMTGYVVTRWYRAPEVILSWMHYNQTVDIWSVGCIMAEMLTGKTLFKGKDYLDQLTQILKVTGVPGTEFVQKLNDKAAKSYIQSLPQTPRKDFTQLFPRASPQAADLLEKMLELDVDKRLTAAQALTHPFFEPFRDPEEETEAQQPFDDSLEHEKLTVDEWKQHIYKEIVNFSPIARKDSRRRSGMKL

[9] = target: T1, Mitogen-activated protein kinase 13 (Homo sapiens); details: at 1 µM
[10] = target: T2, Mitogen-activated protein kinase 12 (Homo sapiens) (UniProt P53778); details: at 0.1 µM
T2 sequence (whole entry): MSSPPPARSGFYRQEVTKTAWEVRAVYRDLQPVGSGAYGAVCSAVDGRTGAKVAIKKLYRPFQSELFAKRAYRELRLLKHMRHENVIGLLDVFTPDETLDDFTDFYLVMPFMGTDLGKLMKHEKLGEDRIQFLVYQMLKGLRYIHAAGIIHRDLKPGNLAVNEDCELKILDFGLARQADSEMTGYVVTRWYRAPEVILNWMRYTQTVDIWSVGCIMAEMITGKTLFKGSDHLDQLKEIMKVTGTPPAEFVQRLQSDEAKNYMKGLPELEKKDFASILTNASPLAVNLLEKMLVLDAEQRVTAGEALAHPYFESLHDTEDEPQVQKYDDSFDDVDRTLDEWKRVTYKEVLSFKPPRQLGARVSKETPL

[11] = target: T2, Mitogen-activated protein kinase 12 (Homo sapiens); details: at 1 µM
[12] = target: SRSF protein kinase 1 (Homo sapiens) (UniProt Q96SB4); details: at 0.1 µM
SRSF protein kinase 1 (Homo sapiens), sequence (Q96SB4 whole entry, canonical isoform): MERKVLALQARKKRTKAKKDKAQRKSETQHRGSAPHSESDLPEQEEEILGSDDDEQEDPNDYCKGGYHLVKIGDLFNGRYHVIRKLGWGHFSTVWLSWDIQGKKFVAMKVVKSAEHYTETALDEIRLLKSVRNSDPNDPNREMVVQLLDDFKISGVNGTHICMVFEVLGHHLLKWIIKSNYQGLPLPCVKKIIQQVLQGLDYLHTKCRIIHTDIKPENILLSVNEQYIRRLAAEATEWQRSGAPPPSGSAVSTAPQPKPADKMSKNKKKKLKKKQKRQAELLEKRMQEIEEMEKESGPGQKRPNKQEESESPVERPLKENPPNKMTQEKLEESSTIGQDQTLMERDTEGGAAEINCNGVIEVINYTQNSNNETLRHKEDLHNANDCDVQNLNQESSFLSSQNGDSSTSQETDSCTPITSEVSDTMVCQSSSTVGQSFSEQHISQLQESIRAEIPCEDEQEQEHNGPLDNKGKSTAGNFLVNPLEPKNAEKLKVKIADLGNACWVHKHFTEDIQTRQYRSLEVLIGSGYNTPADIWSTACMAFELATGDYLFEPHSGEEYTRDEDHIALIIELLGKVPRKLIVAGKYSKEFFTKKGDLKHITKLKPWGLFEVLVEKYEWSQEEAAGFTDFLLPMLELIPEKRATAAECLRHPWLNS

[13] = target: SRSF protein kinase 1 (Homo sapiens) (UniProt Q96SB4); details: at 1 µM
[14] = target: Phosphatidylinositol 4,5-bisphosphate 3-kinase catalytic subunit alpha isoform (Homo sapiens) (UniProt P42336); details: at 0.1 µM
Phosphatidylinositol 4,5-bisphosphate 3-kinase catalytic subunit alpha isoform (Homo sapiens), sequence (P42336 whole entry, canonical isoform): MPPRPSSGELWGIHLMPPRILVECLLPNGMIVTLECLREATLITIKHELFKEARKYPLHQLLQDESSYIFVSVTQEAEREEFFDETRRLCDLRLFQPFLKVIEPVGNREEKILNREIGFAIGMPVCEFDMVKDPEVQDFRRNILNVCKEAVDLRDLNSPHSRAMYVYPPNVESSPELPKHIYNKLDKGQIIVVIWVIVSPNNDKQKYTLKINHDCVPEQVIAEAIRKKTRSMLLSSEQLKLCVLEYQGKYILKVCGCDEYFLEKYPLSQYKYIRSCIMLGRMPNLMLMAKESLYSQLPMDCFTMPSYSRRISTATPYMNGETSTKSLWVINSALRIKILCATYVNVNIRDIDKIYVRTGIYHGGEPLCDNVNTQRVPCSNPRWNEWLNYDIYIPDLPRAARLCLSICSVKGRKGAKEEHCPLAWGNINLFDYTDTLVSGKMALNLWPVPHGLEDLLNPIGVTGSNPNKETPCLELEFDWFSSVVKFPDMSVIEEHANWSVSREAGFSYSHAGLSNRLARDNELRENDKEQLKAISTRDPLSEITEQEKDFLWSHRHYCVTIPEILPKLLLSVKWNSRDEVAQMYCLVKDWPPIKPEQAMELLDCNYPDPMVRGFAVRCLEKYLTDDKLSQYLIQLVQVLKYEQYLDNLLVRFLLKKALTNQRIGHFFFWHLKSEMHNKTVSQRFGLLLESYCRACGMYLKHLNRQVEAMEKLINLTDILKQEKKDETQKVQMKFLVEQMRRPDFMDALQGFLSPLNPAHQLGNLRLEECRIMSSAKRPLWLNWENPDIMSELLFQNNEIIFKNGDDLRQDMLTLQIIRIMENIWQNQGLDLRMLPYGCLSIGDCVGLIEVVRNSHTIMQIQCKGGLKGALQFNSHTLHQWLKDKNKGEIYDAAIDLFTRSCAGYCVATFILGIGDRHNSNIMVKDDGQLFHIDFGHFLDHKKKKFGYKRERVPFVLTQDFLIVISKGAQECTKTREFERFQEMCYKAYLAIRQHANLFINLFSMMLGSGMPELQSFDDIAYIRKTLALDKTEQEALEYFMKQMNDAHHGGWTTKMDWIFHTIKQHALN

[15] = target: Phosphatidylinositol 4,5-bisphosphate 3-kinase catalytic subunit alpha isoform (Homo sapiens) (UniProt P42336); details: at 1 µM
[16] = target: T3, Phosphatidylinositol 4,5-bisphosphate 3-kinase catalytic subunit delta isoform (Homo sapiens) (UniProt O00329); details: at 0.1 µM
T3 sequence (whole entry): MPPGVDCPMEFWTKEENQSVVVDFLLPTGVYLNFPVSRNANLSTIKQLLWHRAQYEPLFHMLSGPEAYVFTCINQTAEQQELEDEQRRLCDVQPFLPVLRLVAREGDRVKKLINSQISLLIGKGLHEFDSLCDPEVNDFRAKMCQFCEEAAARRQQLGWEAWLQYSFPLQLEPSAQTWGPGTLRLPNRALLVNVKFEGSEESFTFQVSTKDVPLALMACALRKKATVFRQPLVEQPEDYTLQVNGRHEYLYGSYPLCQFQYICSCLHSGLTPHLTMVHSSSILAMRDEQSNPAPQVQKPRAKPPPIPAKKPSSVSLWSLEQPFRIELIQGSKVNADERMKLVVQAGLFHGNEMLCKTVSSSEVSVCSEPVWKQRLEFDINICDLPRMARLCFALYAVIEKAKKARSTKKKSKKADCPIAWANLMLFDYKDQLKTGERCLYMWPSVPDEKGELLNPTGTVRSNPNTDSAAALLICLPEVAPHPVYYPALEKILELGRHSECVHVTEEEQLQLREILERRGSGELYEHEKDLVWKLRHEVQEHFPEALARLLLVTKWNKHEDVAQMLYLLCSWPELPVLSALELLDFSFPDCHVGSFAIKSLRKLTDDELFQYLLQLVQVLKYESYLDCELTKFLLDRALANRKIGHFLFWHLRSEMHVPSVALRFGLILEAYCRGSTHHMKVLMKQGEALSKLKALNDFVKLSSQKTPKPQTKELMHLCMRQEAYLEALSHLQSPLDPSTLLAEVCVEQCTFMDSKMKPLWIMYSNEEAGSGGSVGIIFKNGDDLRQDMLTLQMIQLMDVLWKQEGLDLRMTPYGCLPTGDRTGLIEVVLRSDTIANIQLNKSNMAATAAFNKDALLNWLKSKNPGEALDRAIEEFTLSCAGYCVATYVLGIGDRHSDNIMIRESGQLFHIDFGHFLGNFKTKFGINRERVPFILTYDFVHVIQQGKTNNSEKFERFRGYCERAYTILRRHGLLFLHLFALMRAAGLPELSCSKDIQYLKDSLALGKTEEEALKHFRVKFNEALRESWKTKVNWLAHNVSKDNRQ

[17] = target: T3, Phosphatidylinositol 4,5-bisphosphate 3-kinase catalytic subunit delta isoform (Homo sapiens); details: at 1 µM
[18] = target: Phosphatidylinositol 4-kinase beta (Homo sapiens) (UniProt Q9UBF8); details: at 0.1 µM
Phosphatidylinositol 4-kinase beta (Homo sapiens), sequence (Q9UBF8 2-816 limits assumed): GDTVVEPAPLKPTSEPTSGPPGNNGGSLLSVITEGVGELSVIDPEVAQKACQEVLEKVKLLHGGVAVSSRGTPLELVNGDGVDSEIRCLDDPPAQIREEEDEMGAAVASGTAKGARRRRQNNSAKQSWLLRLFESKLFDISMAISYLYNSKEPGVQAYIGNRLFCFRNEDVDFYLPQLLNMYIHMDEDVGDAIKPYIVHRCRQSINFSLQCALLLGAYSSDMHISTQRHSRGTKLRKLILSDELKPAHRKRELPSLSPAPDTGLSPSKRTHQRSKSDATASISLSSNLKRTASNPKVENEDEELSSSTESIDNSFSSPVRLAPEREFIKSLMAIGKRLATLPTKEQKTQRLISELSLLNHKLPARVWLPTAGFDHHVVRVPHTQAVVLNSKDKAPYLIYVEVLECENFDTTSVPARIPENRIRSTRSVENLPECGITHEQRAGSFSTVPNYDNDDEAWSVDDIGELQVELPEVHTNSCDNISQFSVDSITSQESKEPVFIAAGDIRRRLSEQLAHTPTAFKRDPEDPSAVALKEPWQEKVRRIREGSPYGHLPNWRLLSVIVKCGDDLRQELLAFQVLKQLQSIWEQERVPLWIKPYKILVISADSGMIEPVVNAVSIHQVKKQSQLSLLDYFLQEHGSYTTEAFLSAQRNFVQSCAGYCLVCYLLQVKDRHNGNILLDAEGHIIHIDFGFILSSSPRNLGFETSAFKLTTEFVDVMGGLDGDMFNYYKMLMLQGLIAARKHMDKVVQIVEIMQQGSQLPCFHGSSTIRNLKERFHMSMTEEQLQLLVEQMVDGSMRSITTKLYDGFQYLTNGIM

[19] = target: Phosphatidylinositol 4-kinase beta (Homo sapiens) (UniProt Q9UBF8); details: at 1 µM
[20] = target: Sphingosine kinase 1 (Homo sapiens) (UniProt Q9NYA1); details: at 0.1 µM;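 further: mean percent inhibition of SPHK1 activity, measured within the GSK PKIS screening panel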
Sphingosine kinase 1 (Homo sapiens), sequence (Q9NYA1 whole entry): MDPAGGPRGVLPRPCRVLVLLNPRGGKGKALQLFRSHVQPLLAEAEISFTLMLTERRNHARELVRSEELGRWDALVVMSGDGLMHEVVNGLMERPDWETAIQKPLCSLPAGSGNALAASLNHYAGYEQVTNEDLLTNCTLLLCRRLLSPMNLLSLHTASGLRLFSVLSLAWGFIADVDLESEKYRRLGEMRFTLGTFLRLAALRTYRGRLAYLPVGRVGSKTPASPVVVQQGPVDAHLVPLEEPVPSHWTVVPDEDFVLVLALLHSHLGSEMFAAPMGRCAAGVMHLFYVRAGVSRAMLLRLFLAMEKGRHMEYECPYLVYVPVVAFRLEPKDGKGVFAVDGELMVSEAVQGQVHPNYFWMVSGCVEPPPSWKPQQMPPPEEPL

SRSF protein kinase 3 (Homo sapiens), sequence (Q9UPE1 whole entry): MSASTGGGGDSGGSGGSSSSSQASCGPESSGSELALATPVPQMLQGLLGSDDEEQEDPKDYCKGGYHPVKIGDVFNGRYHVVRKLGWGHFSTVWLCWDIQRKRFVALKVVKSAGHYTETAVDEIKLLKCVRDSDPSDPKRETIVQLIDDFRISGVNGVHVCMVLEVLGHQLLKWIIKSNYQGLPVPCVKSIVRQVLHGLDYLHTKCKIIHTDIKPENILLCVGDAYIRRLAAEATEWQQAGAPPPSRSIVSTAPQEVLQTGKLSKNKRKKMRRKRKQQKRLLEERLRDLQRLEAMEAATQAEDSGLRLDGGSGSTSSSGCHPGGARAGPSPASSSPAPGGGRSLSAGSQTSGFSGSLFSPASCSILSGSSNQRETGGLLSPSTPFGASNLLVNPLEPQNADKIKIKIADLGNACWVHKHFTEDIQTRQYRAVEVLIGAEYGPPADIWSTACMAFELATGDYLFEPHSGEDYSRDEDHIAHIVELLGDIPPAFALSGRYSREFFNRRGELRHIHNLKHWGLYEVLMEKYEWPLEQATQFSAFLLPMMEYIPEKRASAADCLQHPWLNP
Mitogen-activated protein kinase 3 (Homo sapiens), sequence (P27361 whole entry): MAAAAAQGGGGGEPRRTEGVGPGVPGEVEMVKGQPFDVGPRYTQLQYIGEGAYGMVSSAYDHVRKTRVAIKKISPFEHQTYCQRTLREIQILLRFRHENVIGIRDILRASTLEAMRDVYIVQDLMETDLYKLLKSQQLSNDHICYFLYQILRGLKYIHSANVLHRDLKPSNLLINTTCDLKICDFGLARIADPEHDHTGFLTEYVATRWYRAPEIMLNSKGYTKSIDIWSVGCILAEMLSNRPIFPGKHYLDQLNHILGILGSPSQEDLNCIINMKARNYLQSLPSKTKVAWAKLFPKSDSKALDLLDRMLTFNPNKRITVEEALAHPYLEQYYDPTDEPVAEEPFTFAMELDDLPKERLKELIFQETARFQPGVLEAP

Row | Compound | inhibition [1] [%] | inhibition [2] [%] | inhibition [3] [%] | inhibition [4] [%] | inhibition [5] [%] | inhibition [6] [%] | inhibition [7] [%] | inhibition [8] [%] | inhibition [9] [%] | inhibition [10] [%] | inhibition [11] [%] | inhibition [12] [%] | inhibition [13] [%] | inhibition [14] [%] | inhibition [15] [%] | inhibition [16] [%] | inhibition [17] [%] | inhibition [18] [%] | inhibition [19] [%] | inhibition [20] [%]
1 | CS(=O)(=O)CCNCc1ccc(-c2ccc3ncnc(Nc4ccc(OCc5ccccc5)c(C(F)(F)F)c4)c3c2)o1 | 3.07 | -3 | -1.24 | 5.55 | 2.96 | 4.3 | 5.41 | 3.67 | 2.13 | 2.6 | 2.8 | -2.41 | -1.93 | 4.02 | 4.89 | 0.55 | 2.2 | -0.29 | 1.06 | 0.51
2 | COc1ccc(-c2nn3ncccc3c2-c2ccnc(Nc3ccc4c(c3)OCCO4)n2)cc1 | 1.27 | -1.29 | -0.23 | 68.9 | 87 | 48.6 | 75.4 | 0.57 | -1.08 | 0.47 | 1.16 | -0.82 | -2.72 | 2.37 | 3.63 | 2.13 | 5.91 | -2.82 | -1.12 | -0.35
3 | COC(=O)c1sc(-n2cnc3cc(OC)c(OC)cc32)cc1OCc1ccccc1C(F)(F)F | 2.3 | -0.91 | -2.27 | 2.39 | 9.56 | 6.02 | 8.21 | -0.67 | 4.4 | 0.89 | 2.9 | -3.05 | -6.39 | 4.25 | 4.16 | 2.55 | 4.61 | -0.98 | -2.56 | -3.91
4 | COc1cc2ncn(-c3cc(OCc4ccccc4C(F)(F)F)c(C(=O)N(C)C)s3)c2cc1OC | -0.07 | -2.08 | -1.83 | 7.43 | 1.82 | -4.05 | 1.82 | -0.21 | 0.14 | 0.9 | 0.94 | -1.25 | -2.46 | 0.78 | 1.16 | 0.51 | 2.3 | 2.07 | 0.96 | 2.3
5 | Fc1ccc(-c2nn3ccccc3c2-c2ccncc2)cc1 | 0.82 | -2.15 | 1.26 | 41.4 | 81.2 | 7.33 | 38.7 | -0.3 | 0.46 | 1.66 | 1.62 | -2.12 | -2.82 | 0.14 | 1.14 | 0.32 | 2.31 | -1.2 | 1.37 | -0.49
6 | COc1ccc(-c2oc3ncnc(N)c3c2-c2ccc(NC(=O)Nc3cc(C(F)(F)F)ccc3F)cc2)cc1 | 4.66 | 2.74 | 48.7 | 4.62 | 30.4 | 5.32 | 37.8 | 1.95 | 15.3 | -3.37 | 17.6 | 1.18 | 34.5 | 2.34 | 20.6 | 2.28 | 22.4 | 6.88 | 5.84 | 0.16
7 | COc1cc(N2CCN(C(C)C)CC2)ccc1Nc1nc(Nc2ccc(F)cc2C(N)=O)c2cc[nH]c2n1 | 5.68 | 4.97 | 4.84 | 4.36 | 8.96 | 1.51 | 9.48 | 0.06 | 2.28 | 0.86 | 2.22 | -2.51 | 1.46 | 0.53 | 0.95 | -1.34 | 2.71 | 0.5 | -1.98 | 0.81
8 | COc1cc2c(cc1Nc1nc(Nc3ccsc3C(N)=O)c3cc[nH]c3n1)N(C(=O)CN(C)C)CCC2(C)C | 3.62 | 0.09 | 3.51 | 4.03 | 10.7 | 5.19 | 8.81 | 2.03 | 9.12 | 1.64 | 4.23 | -1.82 | 15.8 | 4.65 | 5.27 | 2.82 | 13.9 | -0.32 | -1.38 | 3.22
9 | COc1cccc(-c2c[nH]c3c(N/N=C/c4ccncc4)ncnc23)c1 | 6.39 | 1.36 | 1.67 | 7.04 | 13.3 | 2.44 | 7.25 | 6.19 | 38.2 | 1.88 | 14.7 | 0.71 | -1.68 | 1.14 | 4.14 | 0.94 | 3.3 | -3.02 | 0.08 | -4.21
10 | CCn1c(-c2nonc2N)nc2cnc(Oc3cccc(NC(=O)c4ccc(N(C)C)cc4)c3)cc21 | 1.36 | -1.98 | -3.41 | -0.32 | 8.29 | 1.19 | 1.94 | -1.13 | 2.57 | 0.02 | 1.5 | -1.72 | -1.86 | -0.72 | 0.76 | 0.62 | 1.65 | -0.87 | 2.47 | -2.61
11 | CCn1c(-c2nonc2N)nc2ccccc21 | 1.82 | 2.33 | 1.24 | 1.01 | 4.34 | 3.58 | 4.06 | 2.36 | 3.3 | 0.66 | 1.22 | -2.61 | -2.83 | 3.75 | 1.82 | 3.37 | 3.25 | 7.06 | 0.95 | 0.28
12 | CS(=O)(=O)CCNCc1coc(-c2ccc3ncnc(Nc4ccc(OCc5ccccc5)cc4)c3c2)c1 | 4.16 | 0.59 | -0.06 | 3.52 | 5.25 | 1.13 | 5.1 | 1.6 | 1.56 | 1.93 | 3.41 | -2.53 | -3.45 | 2.17 | 3.25 | 0.39 | 0.49 | -2.05 | -3.75 | 4.73
13 | c1ccc(COc2ccc(Nc3ncnc4ccc(-c5ccco5)cc34)cc2)cc1 | 1.18 | -1.34 | -0.68 | 2.18 | 2.81 | 1.43 | 0.27 | 0.6 | -0.53 | 0.76 | 0.69 | -1.86 | -1.65 | 0.06 | 2.59 | 3.33 | 4.52 | -1.76 | -1.04 | 1.84
